Assay outcomes as filed in PubChem BioAssay.
MCF10A rereplic: DNA re-replication induction in MCF 10a cells; AID 624296; Potency, µM (titrated, usually from 46.1 µM), without a hit: at the top dose activity, positive = re-replication, hits mostly activators; MCF 10A DNA re-replication, Hoechst nuclear intensity, 48 h; 350,000 tested, 2.9% active; further: potency means the concentration at half of the fitted maximal effect; % of control where 0% means no effect; nearly all actives have a fitted effect of over 50% in size
TDP1 cell noCPT: qHTS for Inhibitors of human tyrosyl-DNA phosphodiesterase 1 (TDP1): qHTS in cells in absence of CPT. DT40 Tdp1-/- hTDP1 cells, no CPT, ATP luminescence, 48 h. Potency, µM (doses to about 46.2 µM), without a hit: at the top dose activity change, negative = growth inhibition, most hits filed as inhibitors. 420,000 tested, 15% active; further: potency means the concentration at half of the fitted maximal effect; on the % scale 0 is the no-effect control and ±100 the full control effect; nearly all actives have a fitted effect of over 55% in size
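No-CPT arm: Tdp1-/-;hTDP1 DT40 cells (400/well) plus compounds, incubated ≥48 hr at 37 °C. Readout CellTiter-Glo luminescence.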
IL1B secr inh: blocks inflammasome-driven IL-1 beta release; THP-1 LPS/ATP IL-1B secretion, AlphaLISA, 16 h; hits give low values; activity change, % at 57.5 µM; 360,000 tested, 4.7% active; in the data active means activity change below about -50%; inconclusive means mostly about -30% to -49%; further: on the % scale 0 is the no-effect control and ±100 the full control effect
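THP-1 cells pretreated 1 hr with compounds (up to 57.5 uM final), then stimulated with LPS (250 ng/mL final) plus ATP (1.25 mM final); secreted IL-1B measured by AlphaLISA after 16 hr, decreased signal indicating inhibition.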
SW480 rerep: DNA re-replication induction in SW480 cells; 340,000 tested, 1.8% active; AID 624297; Potency, µM (top dose mostly 46.1 µM), without a hit: top-dose re-replication activation, most hits filed as activators; SW480 DNA re-replication, Hoechst DNA content imaging, 48 h; further: potency means the concentration at half of the fitted maximal effect; % of control where 0% means no effect; nearly all actives have a fitted effect of over 55% in size
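DNA re-replication was detected as more nuclei of elevated Hoechst intensity after 48 hr exposure to compound (23 nL pinned per well of 250 cells).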
TDP1 cell CPT: DT40-hTDP1 cell growth loss with CPT; Potency, µM (top dose mostly 46.2 µM), for the others: top-dose activity change, negative = growth inhibition, hits mostly inhibitors; chicken DT40 Tdp1-/-;hTDP1 cells + 20 nM CPT, ATP luminescence, 48 h; 420,000 tested, 12% active; AID 686979; further: potency means the concentration at half of the fitted maximal effect; on the % scale 0 is the no-effect control and ±100 the full control effect; nearly all actives have a fitted effect of over 55% in size
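Chicken DT40 Tdp1-/- cells complemented with human TDP1, 400 cells/well, exposed to compounds plus 20 nM camptothecin for at least 48 h at 37 C; viability read as ATP content by CellTiter-Glo luminescence.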
Chronic BCR inh: chronic active BCR signaling inhibition. ABC-DLBCL IkBa-CBG/CBR reporter, luminescence ratio, 4 h. Potency, µM (top dose mostly 46.1 µM), inactives show top-dose activity change, negative = inhibition, hits mostly inhibitors. 340,000 tested, 0.05% active. AID 493014; active means well fitted inhibition curve with a large enough effect in the signal ratio, with a control signal flat, not every such curve was filed as active; inconclusive means small, poorly fitted or top-dose-only effect, or effect the other way, or a change in a side signal; the % refers to the signal ratio;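 further: potency means the concentration at half of the fitted maximal effect; plate controls were basal doxycycline-induced cells for no effect and cells given 10 µM MG132 for full effect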
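Concentration-response series (up to 46 uM) were applied to TMD8 dual-reporter cells for 4 h at 37C with doxycycline. Green/red ratio, after filter-overlap correction, defined %Activity; red signal alone was normalised to basal cells and zero luminescence.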
Starred values were filed as active, the others as inactive; ! = not active in a repeat; [ ] = remark or other dose. Compounds with a hit are over-represented: about 19% of the library has one in this group of screens. Unless noted, the call rests on the fitted dose curve; in most records, active means well fitted curve in the direction sought with a large enough effect; inconclusive means small, poorly fitted or top-dose-only effect, or another doubt; inactive means no such curve, though single readings can be large; an effect the other way counts as inactive or inconclusive.

What do the screens show for `Cc1ccc(S(=O)(=O)Nc2ccc3cc([N+](=O)[O-])ccc3c2[N+](=O)[O-])cc1`?
MCF10A rereplic: inconclusive; TDP1 cell noCPT: 23µM*; IL1B secr inh: -6; SW480 rerep: -1%; TDP1 cell CPT: inconclusive

How did Cc1ccc(C(=O)Nc2sc3c(c2C(=O)O)CCCCC3)o1 do in these assays?
MCF10A rereplic: inconclusive; TDP1 cell noCPT: 15µM*; IL1B secr inh: 0; SW480 rerep: -3%; TDP1 cell CPT: inconclusive; Chronic BCR inh: inconclusive

How did Cc1ccc(S(=O)(=O)N2C[C@H]3C(=O)C[C@@H](c4cccc(Cl)c4)N(S(=O)(=O)c4ccc(C)cc4)[C@H]3C[C@H]2c2ccc(Cl)cc2)cc1 do in these assays?
TDP1 cell noCPT: -21%; IL1B secr inh: -4; TDP1 cell CPT: -16%

What do the screens show for `CC(NC(=O)Cn1ccsc1=N)C12CC3CC(CC(C3)C1)C2` (configuration not stated)?
MCF10A rereplic: 0%; TDP1 cell noCPT: 23µM*; IL1B secr inh: -59*; SW480 rerep: inconclusive; TDP1 cell CPT: 16µM*; Chronic BCR inh: 0%

What do the screens show for `CC(C)Oc1ccc(CNC(=O)CCCn2c(=O)c3cccn3c3cccnc32)cc1`?
TDP1 cell noCPT: 16µM*; TDP1 cell CPT: 26µM*

What do the screens show for `CN(C)C(=O)c1ccc(NC(=O)COC(=O)C2CCN(S(=O)(=O)c3ccc4c(c3)OCCO4)CC2)cc1`?
MCF10A rereplic: 3%; TDP1 cell noCPT: 4%; IL1B secr inh: 9; SW480 rerep: -7%; TDP1 cell CPT: -4%; Chronic BCR inh: -1%

Results for Cn1c(N)c(C(=O)COC(=O)c2cc(S(=O)(=O)NCc3ccccc3)ccc2O)c(=O)n(C)c1=O ?
MCF10A rereplic: 1%; TDP1 cell noCPT: 12%; IL1B secr inh: 16; SW480 rerep: -6%; TDP1 cell CPT: 10%

How did COc1cc(Cl)c(C)cc1NC(=O)Cn1cc(S(=O)(=O)N2CCC(C)CC2)c2ccccc2c1=O do in these assays?
TDP1 cell noCPT: -20%; TDP1 cell CPT: -16%

How did CNS(=O)(=O)c1cccc(C(=O)OCC(=O)c2cc(C)n(CC3CCCO3)c2C)c1 (configuration not stated) do in these assays?
MCF10A rereplic: -6%; TDP1 cell noCPT: -27%; IL1B secr inh: -1; SW480 rerep: -4%; TDP1 cell CPT: -25%; Chronic BCR inh: inconclusive

How did COc1ccccc1/C=C/C(=O)OCC(=O)NC(=O)NC1CCCC1 do in these assays?
MCF10A rereplic: 2%; TDP1 cell noCPT: -23%; IL1B secr inh: -8; SW480 rerep: -4%; TDP1 cell CPT: 5%; Chronic BCR inh: inconclusive

How did NC1C(N)C(N)C1N (configuration not stated) do in these assays?
TDP1 cell noCPT: -14%; TDP1 cell CPT: 8%

What do the screens show for `CC(=O)N1CCCc2cc(S(=O)(=O)N3CCC(C)CC3)ccc21`?
MCF10A rereplic: -2%; TDP1 cell noCPT: -4%; IL1B secr inh: 14; SW480 rerep: -109%; TDP1 cell CPT: 3%; Chronic BCR inh: -3%

How did CCC(CO)Oc1cc(NCc2ccc(C(F)(F)F)cc2)c2ncn(C(C)C)c2c1 (configuration not stated) do in these assays?
MCF10A rereplic: -19%; TDP1 cell noCPT: inconclusive; IL1B secr inh: -25; SW480 rerep: inconclusive; TDP1 cell CPT: inconclusive; Chronic BCR inh: -1%

How did FC(F)(F)C1=NNC(c2ccc3ccccc3c2)=NN1 do in these assays?
TDP1 cell noCPT: inconclusive; IL1B secr inh: 19; TDP1 cell CPT: -19%

How did Cc1cc(C)nc(SCc2nnc(SCC#N)n2-c2cccc(Cl)c2)n1 do in these assays?
MCF10A rereplic: -3%; TDP1 cell noCPT: 21µM*; IL1B secr inh: -4; SW480 rerep: -1%; TDP1 cell CPT: inconclusive; Chronic BCR inh: 0%

How did OC(CSc1ccccc1Cl)CN1CCN(c2ccc(F)cc2)CC1 (configuration not stated) do in these assays?
MCF10A rereplic: 12%; TDP1 cell noCPT: 23µM*; IL1B secr inh: -26; SW480 rerep: 19%; TDP1 cell CPT: 18µM*; Chronic BCR inh: -10%

How did COc1c(-c2ccc(O)c(O)c2)oc2cc(O)cc(O)c2c1=O do in these assays?
MCF10A rereplic: 16%; TDP1 cell noCPT: 9.2µM*!; IL1B secr inh: 33; SW480 rerep: inconclusive; TDP1 cell CPT: 10µM*!; Chronic BCR inh: -15%

Results for Cc1c(C(=O)NCc2ccc(Cl)c(Cl)c2)sc(=O)n1Cc1ccc(C(=O)N(C)C)cc1 ?
TDP1 cell noCPT: 10µM*; IL1B secr inh: inconclusive; TDP1 cell CPT: 15µM*

How did CCCCC(=O)N/N=C/c1ccc(Sc2cccc3cccnc23)o1 do in these assays?
MCF10A rereplic: 18%; TDP1 cell noCPT: 23µM*; IL1B secr inh: -19; SW480 rerep: -1%; TDP1 cell CPT: inconclusive; Chronic BCR inh: inconclusive

What do the screens show for `CCOC(=O)N1CC=C2C(C#N)=C(N)C(C#N)(C#N)[C@H](c3ccccc3OCC)[C@H]2C1`?
MCF10A rereplic: inconclusive; TDP1 cell noCPT: inconclusive; IL1B secr inh: 14; SW480 rerep: inconclusive; TDP1 cell CPT: inconclusive; Chronic BCR inh: -2%

What do the screens show for `CCCn1c(SCC(=O)N(C)C2CCS(=O)(=O)C2)nc2sc3c(c2c1=O)CCC3` (configuration not stated)?
MCF10A rereplic: 11%; TDP1 cell noCPT: inconclusive; IL1B secr inh: -8; SW480 rerep: 18µM*; TDP1 cell CPT: inconclusive; Chronic BCR inh: 4%

How did CC(Oc1ccccc1)C(=O)NC1CCCCCCC1 (configuration not stated) do in these assays?
MCF10A rereplic: 8%; TDP1 cell noCPT: -10%; IL1B secr inh: -15; SW480 rerep: -5%; TDP1 cell CPT: -23%; Chronic BCR inh: 3%

Results for CCOc1ccc2ncc(C(=O)c3ccc(OC)cc3)c(N3CCN(CC)CC3)c2c1 ?
MCF10A rereplic: 4%; TDP1 cell noCPT: inconclusive; IL1B secr inh: -6; SW480 rerep: 23%; TDP1 cell CPT: inconclusive; Chronic BCR inh: 0%

How did Cc1cccc(C)c1NS(=O)(=O)c1c(C(=O)N2CCCCC2)c(C)n(C)c1C do in these assays?
MCF10A rereplic: -3%; TDP1 cell noCPT: 10%; IL1B secr inh: -9; SW480 rerep: 1%; TDP1 cell CPT: -17%; Chronic BCR inh: 6%

Results for Cc1ccc2c(c1)c1c3n2CCN=C3CCC1 ?
MCF10A rereplic: 24%; TDP1 cell noCPT: -29%; IL1B secr inh: -96*; SW480 rerep: 5%; TDP1 cell CPT: -25%; Chronic BCR inh: 0%

Results for CCCCN(C(=O)c1cccc(S(=O)(=O)N2CCN(Cc3ccccc3)CC2)c1)c1ccccc1 ?
MCF10A rereplic: 8%; TDP1 cell noCPT: 16µM*; IL1B secr inh: -17; SW480 rerep: -6%; TDP1 cell CPT: inconclusive; Chronic BCR inh: 0%

How did Cn1cc(/C=C/c2cc[n+](C)cc2)c2cc(F)ccc21 do in these assays?
MCF10A rereplic: inconclusive; TDP1 cell noCPT: 0.58µM*; IL1B secr inh: -4; SW480 rerep: inconclusive; TDP1 cell CPT: 0.52µM*; Chronic BCR inh: 6%
